Cruzain inh noDet = inhibitors of Trypanosoma cruzi cruzain without detergent | Potency, µM, most hits filed as inhibitors | 200,000 tested, 2.3% active | P25779 | AID 1476 | purified cruzain, Z-FR-AMC fluorescence, no detergent; further: nearly all actives have a fitted effect of over 40% in size
Target sequence (P25779 123-467 limits assumed): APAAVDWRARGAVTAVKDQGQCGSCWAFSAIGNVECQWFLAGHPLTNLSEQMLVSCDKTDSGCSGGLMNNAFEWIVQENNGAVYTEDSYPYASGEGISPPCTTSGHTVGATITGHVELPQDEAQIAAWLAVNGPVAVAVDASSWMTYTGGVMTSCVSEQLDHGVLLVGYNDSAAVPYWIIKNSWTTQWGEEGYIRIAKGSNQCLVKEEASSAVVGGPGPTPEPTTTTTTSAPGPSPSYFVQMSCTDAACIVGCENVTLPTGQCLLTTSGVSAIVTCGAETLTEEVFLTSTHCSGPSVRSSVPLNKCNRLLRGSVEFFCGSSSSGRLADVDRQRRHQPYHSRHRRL
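Detergent-free condition (0.00005% Triton X-100) in acetate buffer pH 5.5 with DTT. 1.5 nM enzyme and compound were pre-mixed 15 min, then 2 uM Z-FR-AMC substrate added; reaction progress from fluorescence change between first and third reads (60 s).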
Cruzain Triton = cruzain (T. cruzi) inhibition with detergent. purified cruzain, Z-FR-AMC fluorescence, 0.01% Triton. Potency, µM, actives largely listed as inhibitors. 200,000 tested, 0.43% active; further: nearly all actives have a fitted effect of over 40% in size
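Z-FR-AMC hydrolysis (2 uM substrate) by cruzain (1.5 nM) monitored kinetically at ex 360/em 450 nm after 15 min room-temperature compound exposure; 0.01% Triton X-100, pH 5.5, 5 mM DTT.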
Large screens that a line does not name were inactive. Compounds with a hit are over-represented: about 2.5% of the library has one in this group of screens. The call rests on the fitted dose curve; in most records, active means well fitted curve in the direction sought with a large enough effect; inconclusive means small, poorly fitted or top-dose-only effect, or another doubt; inactive means no such curve, though single readings can be large; an effect the other way counts as inactive or inconclusive.

COc1ccc(C=Nc2cccc3c(=O)[nH][nH]c(=O)c23)c2ccccc12	Cruzain inh noDet 32µM
CC(=O)N1[C@H](C)C=C[C@]1(Cc1ccccc1)C(=O)NCc1ccc(C)o1	none
Cc1nc(C)c(CCNC(=O)c2ccc(C(F)(F)F)cc2)s1	none
NCCC(O)C(=O)NC1C[C@@H](N)[C@H](O[C@@H]2OC(CN)C(O)C(O)C2O)C(O)[C@H]1O[C@H]1OC(CO)C(O)C(N)C1O (stereo partly specified)	none
Brc1cccc(-c2nnc(-c3ccccc3)o2)c1	none
Cc1cc(=O)[nH]c2cc3oc4ccccc4c3cc12	none
CCOC(=O)c1c(C)n(-c2ccccc2)c2ccc(OC(=O)c3ccc(OCC)c(OCC)c3)cc12	none
CCCOc1ccc(/C=N/Nc2ccccc2[N+](=O)[O-])c(O)c1	Cruzain inh noDet 10µM
O=c1oc2c(CN3CCOCC3)c(O)ccc2c2ccccc12	none
COc1cccc(N2C(=O)C(CC(=O)Nc3ccccc3)N(CCc3sccc3C)C2=O)c1 (stereo unspecified)	none
O=C(COC(=O)/C=C/c1ccc(Cl)cc1Cl)Nc1cc(C(F)(F)F)ccc1N1CCOCC1	Cruzain inh noDet 13µM
COCc1cc(C)nc2sc(C(=O)Nc3ccc(OC(F)(F)F)cc3)c(N)c12	none
c1cncc(-c2cncnc2-n2ccnc2)c1	none
N#Cc1c(Oc2ccc3ccccc3c2)sc(C(=O)c2ccccc2)c1N	Cruzain inh noDet 25.1µM
O=C(NCc1ccccc1)C(=O)Nc1c2c(nn1-c1ccccc1)CSC2	Cruzain inh noDet inconclusive
CCN(CC)S(=O)(=O)c1ccc(OC)c(NC(=O)c2cc([N+](=O)[O-])ccc2Cl)c1	none
Cc1ccc(S(=O)(=O)NCC(=O)OC2CCOC2=O)cc1 (stereo unspecified)	none
CC1=N/C(=C\c2ccc([N+](=O)[O-])cc2)C(=O)N1c1ccc(Cl)cc1	Cruzain inh noDet 16µM
CCc1nn(-c2cc(Oc3ccccc3)nc(-c3ccccc3)n2)c(N)c1C#N	Cruzain inh noDet 3.16µM
O=C(COC(=O)/C=C/c1ccccc1[N+](=O)[O-])Nc1ccc(OCc2ccccc2)cc1	Cruzain inh noDet 25.1µM
O=C(COC(=O)c1cccc([N+](=O)[O-])c1)c1ccc(OCc2ccccc2)cc1	Cruzain inh noDet 25µM
CC(C)c1ccccc1NC(=O)COC(=O)Cc1ccsc1	none
CCN(CC)CCOC(=O)c1ccc(NC(=O)c2cc3c(=O)n(CC)c4ccccc4c3s2)cc1	none
CCOc1ccc2nc(NC(=S)NCc3ccccc3)sc2c1	Cruzain inh noDet 25.1µM
Cc1c(/C=C2\SC(=O)N(CC(=O)Nc3ccc4c(c3)OCO4)C2=O)c2ccccc2n1C	Cruzain inh noDet inconclusive
C/C(CC(=O)Nc1ccc(Cl)cc1Cl)=N\NC(N)=S	Cruzain inh noDet 7.94µM, Cruzain Triton 10µM
CC(C)COC(=O)c1ccccc1C(=O)OCC(C)C	none
COc1cc(NCCC(=O)O)c2ncccc2c1	none
CC(C)Nc1nc(Cl)nc(NNC(=O)C(C)Oc2ccccc2)n1 (stereo unspecified)	none
Cc1nn(C)cc1/C=C(/C#N)C(N)=O	none
Cc1sc2nc(CSc3cccc(C(F)(F)F)c3)[nH]c(=O)c2c1C	Cruzain inh noDet 25µM
COc1ccc(CC(=O)N2CCc3c([nH]c4ccccc34)C2c2ccc(SC)cc2)cc1 (stereo unspecified)	Cruzain inh noDet 25µM
O[N+]1=CC=CCC1=S.On1ccccc1=S.[Zn]	Cruzain inh noDet 2.51µM, Cruzain Triton 3.16µM
CCOc1ccc(CNCc2c(C(=O)O)n(Cc3ccccc3F)c3cc(OC)ccc23)cc1	none
CCOc1ccccc1-c1nc(-c2ccc(NC(=O)Cc3ccccc3OC)cc2)no1	Cruzain inh noDet 25µM
COc1ccc(CNC(=O)Cc2c(C)c3ccc(O)cc3oc2=O)cc1	Cruzain inh noDet 25µM
CC(=O)c1sc(N/N=C\c2cccc(Br)c2)nc1C	Cruzain inh noDet 0.199µM, Cruzain Triton 12.6µM
COc1cccc([C@@H]2Oc3ccc(Br)cc3C(=O)[C@H]2OC(=O)Nc2ccc(OC(F)F)cc2)c1	none
Cc1cccc(NC(=O)C23CCC(C)(C2Br)C3(C)C)c1 (stereo unspecified)	none
COc1ccc(CNC(=O)Cc2c(C)c3c(O)cc(C)cc3oc2=O)cc1	none
Clc1ccc(-c2nnc(SCc3nc4ccccc4[nH]3)o2)c(Cl)c1	Cruzain Triton 6.3µM
CC(C)NC(=O)CSc1nc2ccccc2c(=O)n1Cc1ccc(C(=O)NC(C)C)cc1	none
Cc1cc(=O)oc2cc(OCC(=O)NCc3ccccn3)ccc12	none
COC(=O)c1c(NC(=O)c2ccc(N(C)S(=O)(=O)c3ccc(C)cc3)cc2)sc2c1CCCC2	Cruzain inh noDet 3.98µM
Cc1ccc(C)c(CNC(=O)CCn2cccn2)c1	none
O=C1CC(c2cccc(O)c2)c2c(nc(SCc3ccccc3F)[nH]c2=O)N1 (stereo unspecified)	none
Nc1ccc(C(=O)N2CCCC2)cc1	none
CC(C)NC(=O)C1CCN(C(=O)N2CC(C)Oc3ccccc32)CC1 (stereo unspecified)	none
c1ccsc1	none
Brc1cccc(-c2nnc(SCc3nc4ccccc4[nH]3)o2)c1	Cruzain inh noDet 13µM, Cruzain Triton 14µM
O=C(Nc1ccccc1)c1ccc(NCC2CCCO2)c([N+](=O)[O-])c1 (stereo unspecified)	none
CCc1ccc(-n2c(=O)c3sc4ccccc4c3n(CC(=O)NCc3ccccc3)c2=O)cc1	none
Cc1ccc(NC(=O)CN2CCC(NC(=O)C3CCCCC3)CC2)c(Br)c1	none
C/C(=N\N=C(/N)SC1CC(=O)N(c2ccc(Cl)cc2)C1=O)c1cccs1 (stereo unspecified)	none
COc1ccc(S(=O)(=O)c2c(Nc3cccc(C)c3C)sc(C(=O)c3ccccc3)c2N)cc1	Cruzain inh noDet 6.3µM
O=C(NCCCc1nc2ccccc2n1Cc1ccccc1)C1CCCCC1	none
CCOc1ccc2nc(NC(=O)CS(=O)(=O)c3ccc(C)cc3)sc2c1	Cruzain inh noDet inconclusive
O=C(CSc1ccccc1)N1CCc2c([nH]c3ccccc23)C1c1ccc(Cl)cc1 (stereo unspecified)	Cruzain inh noDet 13µM
Cc1cccc(NC(=O)CSc2nc3c(oc4ccccc43)c(=O)n2C(C)C)c1	none
O=C1CSC(=S)N1/N=C/C=C/c1ccccc1	Cruzain inh noDet 32µM, Cruzain Triton inconclusive
CC(C)(C)OC(=O)NCCCC1=CC2=CC(=O)C(C)(OC(=O)c3cnc4ccccc4n3)C(=O)C2=CO1 (stereo unspecified)	none
COc1ccc(S(=O)(=O)c2c(Nc3c(C)cccc3C)sc(C(=O)c3ccc(F)cc3)c2N)cc1	Cruzain inh noDet 6.3µM
CCOc1ccc2nc(NC(=O)CS(=O)(=O)c3ccc(Cl)cc3)sc2c1	Cruzain inh noDet 5µM
O=C(OCc1nnc(-c2ccccc2)o1)C1CCN(S(=O)(=O)c2cccs2)CC1	none
